Test results taken from PubChem BioAssay AID1159580 (chemical genetic matrix, 2015).
About 2,000 (36%) of roughly 5,500 compounds were called active. About 18% were inconclusive and are not listed. The list shows a part of the results. A number with no mark means an inactive call. Cut-off read from the data, not from the text of the source: active = normalized growth mostly below about 0.91 (no sharp cut-off); inconclusive = no clear call, values can overlap the other calls; inactive = mostly above about 0.92.

Assay: chemical genetic growth profiling, strain panel (AID 1159580);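 note: tested at 20 µM; growth read once vehicle control cultures reached saturation at 30 °C; 1 = growth at the plate median or of vehicle wells; lower values mean less growth of the strain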
Conditions: growth OD
[1] = S. cerevisiae deletion strains, locus YAL013W, strain DEP1, active compounds read low
[2] = S. cerevisiae deletion strains, locus YBR229C, strain ROT2, active compounds read low
[3] = S. cerevisiae deletion strains, locus YDL101C, strain DUN1, active compounds read low
[4] = S. cerevisiae deletion strains, locus YDR150W, strain NUM1, active compounds read low
[5] = S. cerevisiae deletion strains, locus YEL061C, strain CIN8, active compounds read low
[6] = S. cerevisiae deletion strains, locus YGR078C, strain PAC10, active compounds read low
[7] = S. cerevisiae deletion strains, locus YHR030C, strain SLT2, active compounds read low
[8] = S. cerevisiae deletion strains, locus YHR087W, strain rtc3, active compounds read low
[9] = S. cerevisiae deletion strains, locus YJR043C, strain POL32, active compounds read low
[10] = S. cerevisiae deletion strains, locus YJR075W, strain HOC1, active compounds read low
[11] = S. cerevisiae deletion strains, locus YKL190W, strain CNB1, active compounds read low
[12] = S. cerevisiae deletion strains, locus YLR039C, strain RIC1, active compounds read low
[13] = S. cerevisiae deletion strains, locus YLR058C, strain SHM2 (second series), active compounds read low
[14] = S. cerevisiae deletion strains, locus YLR085C, strain ARP6, active compounds read low
[15] = S. cerevisiae deletion strains, locus YLR262C, strain YPT6, active compounds read low
[16] = S. cerevisiae deletion strains, locus YML094W, strain GIM5, active compounds read low
[17] = S. cerevisiae deletion strains, locus YMR219W, strain ESC1, active compounds read low
[18] = S. cerevisiae deletion strains, locus YMR263W, strain SAP30, active compounds read low
[19] = S. cerevisiae deletion strains, locus YNL153C, strain GIM3, active compounds read low
[20] = S. cerevisiae deletion strains, locus YNL298W, strain CLA4 (second series), active compounds read low
[21] = S. cerevisiae deletion strains, locus YNL322C, strain KRE1, active compounds read low
[22] = S. cerevisiae deletion strains, locus YNR030W, strain Alg12, active compounds read low
[23] = S. cerevisiae deletion strains, locus YPL055C, strain LGE1, active compounds read low
[24] = S. cerevisiae deletion strains, locus YPL241C, strain CIN2, active compounds read low
[25] = S. cerevisiae deletion strains, locus YPR135W, strain CTF4, active compounds read low
[26] = S. cerevisiae strains, strain wild type, active compounds read low
[27] = S. cerevisiae deletion strains, locus YAL040C, strain CLN3, active compounds read low
[28] = S. cerevisiae deletion strains, locus YER002W, strain NOP16, active compounds read low
[29] = S. cerevisiae deletion strains, locus YNL175C, strain NOP13, active compounds read low
[30] = S. cerevisiae deletion strains, locus YNL197C, strain WHI3, active compounds read low
[31] = S. cerevisiae deletion strains, locus YNL224C, strain SQS1, active compounds read low
[32] = S. cerevisiae deletion strains, locus YOR083W, strain WHI5 (second series), active compounds read low

## CC(C)(C)c1nccc(-c2nn(-c3ccc(F)cc3)ccc2=O)n1
[1]
  normalized growth: 0.991
[2]
  normalized growth: 0.988
S. cerevisiae deletion strains, locus YCL061C, strain MRC1, active compounds read low
  normalized growth: 1.02
[3]
  normalized growth: 1.03
S. cerevisiae deletion strains, locus YDL134C, strain PPH21, active compounds read low
  normalized growth: 0.994
[4]
  normalized growth: 0.9
[5]
  normalized growth: 1.01
[6]
  normalized growth: 1.01
[7]
  normalized growth: 1.02
[8]
  normalized growth: 0.985
S. cerevisiae deletion strains, locus YJL187C, strain SWE1, active compounds read low
  normalized growth: 1.03
[9]
  normalized growth: 1
[10]
  normalized growth: 1.03
[11]
  normalized growth: 1.01
[12]
  normalized growth: 0.99
[13]
  normalized growth: 1
[14]
  normalized growth: 1.15
[15]
  normalized growth: 0.974
[16]
  normalized growth: 1
[17]
  normalized growth: 1
[18]
  normalized growth: 0.995
[19]
  normalized growth: 1.02
[20]
  normalized growth: 1.03
[21]
  normalized growth: 1
[22]
  normalized growth: 0.999
S. cerevisiae deletion strains, locus YOL006C, strain TOP1, active compounds read low
  normalized growth: 1.09
[23]
  normalized growth: 0.949
[24]
  normalized growth: 1.04
[25]
  normalized growth: 0.869
[26]
  normalized growth: 0.99

## Cc1ccc2[nH]c3c(c2c1)CCCC3
[1]
  normalized growth: 0.853 (active)
[2]
  normalized growth: 0.544 (active)
[3]
  normalized growth: 0.778 (active)
[4]
  normalized growth: 0.911
[5]
  normalized growth: 0.738 (active)
[6]
  normalized growth: 0.781 (active)
[7]
  normalized growth: 0.377 (active)
[8]
  normalized growth: 0.762 (active)
[9]
  normalized growth: 0.869 (active)
[10]
  normalized growth: 0.636 (active)
[11]
  normalized growth: 0.989
[12]
  normalized growth: 0.259 (active)
[13]
  normalized growth: 0.867 (active)
[14]
  normalized growth: 0.696 (active)
[15]
  normalized growth: 0.224 (active)
[16]
  normalized growth: 0.664 (active)
[17]
  normalized growth: 0.828 (active)
[18]
  normalized growth: 0.867 (active)
[19]
  normalized growth: 0.807 (active)
[20]
  normalized growth: 0.578 (active)
[21]
  normalized growth: 0.949
[22]
  normalized growth: 0.669 (active)
[23]
  normalized growth: 0.822 (active)
[24]
  normalized growth: 0.722 (active)
[25]
  normalized growth: 0.477 (active)
[26]
  normalized growth: 0.904 (active)

## COc1ccc2[nH]c3c(c2c1)CCNC3
[27]
  normalized growth: 0.974
[28]
  normalized growth: 1.02
S. cerevisiae deletion strains, locus YGR229C, strain SMI1, active compounds read low
  normalized growth: 1.05
[10]
  normalized growth: 1.01
S. cerevisiae deletion strains, locus YNL128W, strain TEP1, active compounds read low
  normalized growth: 0.996
[19]
  normalized growth: 0.983
[29]
  normalized growth: 0.985
[30]
  normalized growth: 0.983
[31]
  normalized growth: 1.01
[32]
  normalized growth: 0.996
[23]
  normalized growth: 1
[24]
  normalized growth: 0.981

## O=C1Cc2c([nH]c3ccc(Br)cc23)-c2ccccc2N1
[27]
  normalized growth: 0.964
S. cerevisiae deletion strains, locus YCL061C, strain MRC1 (second series), active compounds read low
  normalized growth: 0.991
[4]
  normalized growth: 0.989
S. cerevisiae deletion strains, locus YDR363W, strain ESC2, active compounds read low
  normalized growth: 1.03
[28]
  normalized growth: 1.01
[10]
  normalized growth: 1.06
[29]
  normalized growth: 0.984
[30]
  normalized growth: 0.988
[31]
  normalized growth: 0.998
[32]
  normalized growth: 0.976
[24]
  normalized growth: 0.985
